Compound activity: PubChem BioAssay, several laboratories
Rows were chosen to be rich in hits. Some 4% of all compounds tested hit in one or more screens of this group.
Beta cell apopt = beta cell apoptosis inhibition; INS-1E cytokine-induced death, ATP luminescence, 48 h; percent of positive-control rescue, neutral wells zero; protection from apoptosis, % (concentration not given with the values); hit rate 0.8% among 300,000; AID 435005;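 active means Every replicate reaches about 75%, or at least half do and their mean reaches it too, limit read from the data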;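 further: 0% = cytokine-treated negative control wells and 100% = positive control rescue; higher means more ATP so stronger rescue from cytokine killing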
Gli-Sufu block = Gli-Sufu pathway antagonism; Sufu-KO-LIGHT fibroblasts, Gli luciferase reporter luminescence; inhibition, % at 5 µM; hit rate 0.74% among 340,000; AID 588413;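 active means inhibition above about 55%, limit read from the data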;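 further: 0% = DMSO-treated cells and 100% = wells with medium but no cells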
697 NFkB inh = inhibitors of the PMA/ionomycin-induced NF-kB reporter in 697 B cells; 697 B-cell NF-kB luciferase reporter, 16 h; inhibition, % at 4 µM; hit rate 0.33% among 330,000; AID 435022; in the data active means inhibition above about 35%
Jurkat NFkB inh = lowers PMA/ionomycin-induced NF-kB signal in Jurkat cells | PMA/ionomycin-induced NF-kB luciferase reporter, luminescence | hit rate 0.53% among 330,000 | inhibition, % at 4 µM | AID 435003; in the data active means inhibition above about 50%
Mdm2 MdmX PPI = inhibitors of human Mdm2/MdmX interaction; hit rate 3% among 330,000; O15151+Q00987; SaOS-2 split-luciferase Mdm2/MdmX complementation, luminescence; inhibition, % at 8 µM; AID 485346;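 active means inhibition of at least 50% at 8 µM in the primary screen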
Target sequence (O15151 whole entry, looked up): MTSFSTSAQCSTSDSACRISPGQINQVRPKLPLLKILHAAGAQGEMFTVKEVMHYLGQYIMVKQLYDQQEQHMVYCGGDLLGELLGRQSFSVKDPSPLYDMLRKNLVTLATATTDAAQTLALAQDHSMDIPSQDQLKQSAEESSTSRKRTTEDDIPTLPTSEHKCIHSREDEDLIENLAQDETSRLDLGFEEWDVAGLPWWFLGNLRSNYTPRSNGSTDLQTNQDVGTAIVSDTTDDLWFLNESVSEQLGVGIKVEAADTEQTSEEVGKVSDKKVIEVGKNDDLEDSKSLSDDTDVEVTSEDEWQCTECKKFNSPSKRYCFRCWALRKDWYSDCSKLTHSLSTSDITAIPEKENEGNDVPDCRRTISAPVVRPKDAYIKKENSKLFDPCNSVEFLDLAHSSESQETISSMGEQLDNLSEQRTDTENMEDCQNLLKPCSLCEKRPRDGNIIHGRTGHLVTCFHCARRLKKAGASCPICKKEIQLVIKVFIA
Target sequence (Q00987 whole entry, looked up): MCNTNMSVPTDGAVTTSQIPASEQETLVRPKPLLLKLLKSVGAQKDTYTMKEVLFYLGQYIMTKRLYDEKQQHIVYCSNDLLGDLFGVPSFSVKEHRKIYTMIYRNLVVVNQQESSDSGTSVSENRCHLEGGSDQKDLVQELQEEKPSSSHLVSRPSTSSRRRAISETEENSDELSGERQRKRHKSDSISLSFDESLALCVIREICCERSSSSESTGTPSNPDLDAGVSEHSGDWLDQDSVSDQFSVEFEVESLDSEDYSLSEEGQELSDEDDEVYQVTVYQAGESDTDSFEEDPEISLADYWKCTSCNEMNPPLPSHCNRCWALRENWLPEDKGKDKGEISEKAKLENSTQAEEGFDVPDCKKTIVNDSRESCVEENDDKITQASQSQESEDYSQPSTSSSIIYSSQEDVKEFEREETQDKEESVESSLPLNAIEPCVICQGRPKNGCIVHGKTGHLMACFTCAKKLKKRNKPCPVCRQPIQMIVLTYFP
697 NFkB conf = inhibitors of the PMA/ionomycin-induced NF-kB reporter in 697 B cells, retest; shares compounds with 697 NFkB inh; 697 B-cell NF-kB luciferase, 16 h; AID 449746; hit rate 35% among 2,000; inhibition, % at 4 µM; in the data active means inhibition mostly above about 28%, no sharp cut-off; inactive means mostly below about 22%
An asterisk follows results filed as active; i = inactive; nt = not tested or not shown.

SMILES	Beta cell apopt	Gli-Sufu block	697 NFkB inh	Jurkat NFkB inh	Mdm2 MdmX PPI	697 NFkB conf
CCn1ccnc1CN1CCCCC1C(=O)Nc1ccc(Oc2cccnc2)cc1 (configuration not stated)	-2	-10	-14	33	49	nt
O=C(CCCN1C(=O)S/C(=C\c2ccccc2)C1=O)NNC(=O)c1ccccc1O	-2	36	67*	-2	44	50*
Cc1nn(C)c(C)c1NC(=S)Nc1ccc(S(=O)(=O)Nc2ncccn2)cc1	-2	-6	-63	4	12	nt
CC(C)n1ncc(N2CCOCC2)c(Cl)c1=O	-8	-21	-2	-9	-14	nt
CCSCCOC(=O)C1=C(C)NC2=C(C(=O)CCC2)C1c1coc2ccccc2c1=O (configuration not stated)	-8	6	36*	4	7	14
Cc1ccc(NC(=O)CCC(=O)NNC(=S)Nc2ccccc2)c(C)c1	-2	2	-41	-1	-24	nt
O=C1N/C(=C\c2ccc(O)cc2)C(=O)c2ccccc21	-1	4	45*	6	-1	6
O=C(CN1CCN(CC(=O)Nc2cccc(F)c2)CC1)Nc1ccc(-c2ccccc2)cc1	nt	-13	5	15	22	nt
COc1ccc(C(CCN2CCCC(C)C2)c2c(OC)cc(OC)c3c(C)cc(=O)oc23)cc1 (configuration not stated)	8	11	-10	13	34	nt
CC(/C=N/NC(=O)c1nnn(-c2nonc2N)c1CN1CCCCC1)=C\c1ccccc1	15	-1	-25	6	18	nt
O=C(Cn1c2ccccc2c(=O)c2ccccc21)Nc1ccccc1F	-3	0	-15	4	20	nt
COc1ccccc1NC(=O)N1CCc2c([nH]c3ccccc23)C1C(F)(F)F (configuration not stated)	0	2	35*	13	5	8
CC(C)C(NC(=O)c1ccccc1F)C(=O)NCc1ccc(S(=O)(=O)N2CCOCC2)cc1 (configuration not stated)	nt	-1	12	-1	-3	nt
Cn1cc(/C=N/n2cnc3sc4c(c3c2=O)CCCC4)c2ccccc21	-3	9	-1	3	44	nt
CC(Cc1nnc(SCC(=O)O)n1N)c1ccccc1 (configuration not stated)	-8	-24	-3	6	-24	nt
CCOC(=O)N1CCN(C(=O)C2CCN(S(=O)(=O)N3CCC4(CC3)OCCO4)CC2)CC1	-1	-16	1	2	11	nt
CCN1C(=O)[C@@H]2Cc3c([nH]c4ccccc34)C(c3cc(OC)c(OC)c(OC)c3)N2C1=S (some centres not stated)	8	2	9	23	28	nt
CCCCOC(=O)CSc1nc(N)c(C#N)c(-c2ccc(OCC)cc2)c1C#N	-3	5	-3	2	-3	nt
O=C(NCc1cccc(Cl)c1)c1ccc(CS(=O)Cc2ccc(Cl)cc2)o1 (configuration not stated)	3	-4	-15	9	27	nt
Cc1ccc(/C=N/NC(=O)C2CC(=O)N(c3ccccc3)C2)s1 (configuration not stated)	-5	-7	-16	35	47	nt
COc1ccc(OC)c(S(=O)(=O)Nc2ccc(-c3ccc4nncn4n3)cc2)c1	-9	-12	35*	15	31	29
CN(C)C(=O)c1ccc(NC(=O)COC(=O)CCN=C2NS(=O)(=O)c3ccccc32)cc1	nt	3	nt	nt	nt	nt
Cc1c(OCc2ccc(C(=O)O)cc2)ccc2c(-c3ccccc3)cc(=O)oc12	10	3	37*	5	19	7
CCOC(=O)c1c(-c2ccc(C)cc2)csc1NC(=S)NC(=O)c1ccccc1	20	4	-486	3	23	0
COc1ccccc1/C=C1\SC(=S)N(CCC(=O)NC2=NCCS2)C1=O	-13	-1	35*	0	13	48*
SMILES	Beta cell apopt	Gli-Sufu block	697 NFkB inh	Jurkat NFkB inh	Mdm2 MdmX PPI	697 NFkB conf
COc1ccc(Cn2c(=O)cc(N)n(-c3ccccc3C)c2=O)cc1	-1	-29	-11	32	44	nt
Cc1ccc(C)c(NC(=S)NC(NC(=O)N(C)C)C(Cl)(Cl)Cl)c1 (configuration not stated)	-10	5	10	12	14	nt
Cc1cc2cc(CN(CC3CCCO3)C(=O)c3cnccn3)c(=O)[nH]c2cc1C (configuration not stated)	-11	4	36*	9	13	6
CN(Cc1nccn1C)C(=O)C1CCC(=O)N(Cc2cccc(C(F)(F)F)c2)C1 (configuration not stated)	-4	-7	8	2	25	nt
CN1CCN(C2Cc3ccccc3Sc3ccc(Cl)cc32)CC1 (configuration not stated)	9	2	3	-8	48	nt
Cn1nc(-c2ccc(Cl)cc2)c2cc(C(=O)N3CCCC3)sc21	17	-2	56*	9	49	43*
CCOC(=O)C1CCN(C(=O)c2ccc3c(c2)NC(=O)/C(=C\c2cccc(C)c2)S3)CC1	8	17	-5	13	5	nt
COc1ccc2oc(C(=O)NC(C)c3ccccn3)c(C)c2c1 (configuration not stated)	0	-11	-18	-20	4	nt
CN1CCC(NC(=S)NC2CC2)CC1	2	-11	-2	11	-2	nt
CC1CN(S(=O)(=O)c2cccc(C(=O)OC(C)C(=O)NC3CCCCC3C)c2)CC(C)O1 (configuration not stated)	-1	0	-27	9	16	nt
Cc1cc(N2CCOCC2)n2ncc(-c3ccccc3)c2n1	100*	-9	-318	-149	39	-485
COc1cccc(-c2c(-c3cc(OC)cc(OC)c3)n(C)c3ccc(-c4cnc(OC)nc4)cc23)c1	-1	15	12	-15	20	nt
COc1cc(/C(C)=N\NC(N)=S)cc(OC)c1OC	8	10	40*	9	-10	41*
Cc1ccc2oc(-c3ccc(NC(=O)CC(C)C)cc3)nc2c1	6	-109	-255	-130	-54	-227
Cc1cc(OCC(=O)Nc2ccc(CCO)cc2)c2c(C)c(C)c(=O)oc2c1	7	1	36*	0	27	40*
COc1ccc(OC)c(CCNC(=O)C(C)n2nc(C)c3c(C)n(-c4ccc(C)cc4)nc3c2=O)c1 (configuration not stated)	23	12	40*	49	4	87*
COc1ccc(CC(=O)Nc2cccc(-c3ccc4nnc(C)n4n3)c2)cc1	5	14	35	20	22	29*
COCCCNc1nc2cc(OC)c(OC)cc2c2nc(-c3ccccc3)nn12	23	4	37*	-7	45	14
Cn1c(=O)c2c(nc(NCCNC(=O)c3ccco3)n2Cc2ccc(Cl)cc2Cl)n(C)c1=O	5	-8	-13	0	-4	nt
CC(=O)Nc1ccc(S(=O)(=O)N2CCC(c3nc4ccc(C)cc4[nH]3)CC2)cc1	nt	6	38*	13	34	15
N#Cc1cccc(S(=O)(=O)NNC(=O)C23CC4CC(CC(C4)C2)C3)c1	-7	-1	16	5	3	nt
COc1ccc2cc3cc(C(=O)Nc4cc(OC)c(OC)c(OC)c4)oc3nc2c1	3	11	37*	38	39	0
CN1CC[C@@H]2C(=O)N3CCc4ccc(Br)cc4[C@@H]3C[C@@H]21	nt	-14	nt	nt	nt	nt
O=C(/C=N/NC(=O)c1ccc(Cl)cc1Cl)c1ccccc1	-7	-36	-15	-11	-2	nt
CCOC(=O)C(=O)N1CCC(C(=O)OC)CC1	-4	2	22	-10	-25	nt
O=C(NNC(=O)c1ccccc1F)c1cccc(S(=O)(=O)N2CCc3ccccc32)c1	38	39	-37	-2	19	nt
Cc1ccc(Sc2cc(NCCCO)c([N+](=O)[O-])c3nonc23)cc1	-11	-6	46*	-9	24	44*
Cc1ccccc1-n1cnc2cc(NCc3cccs3)ccc21	-9	-6	-14	8	32	nt
